FBW7 activator – activators of human E3 ligase FBW7 | Q969H0 | AlphaScreen FBW7–phospho-cyclin E peptide binding, activator screen | normalized activity (activation), % at 26.1 µM | 650,000 compounds, 0.13% hits | AID 1259310; in the data active = normalized activity above about 1.9%;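 also: purified mutant Fbw7 with reduced substrate affinity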
MITF primary – blocks human microphthalmia-associated transcription factor. AlphaScreen MITF homodimerization, bead proximity signal. inhibition, % at 2.6 µM. 650,000 compounds, 0.91% hits; in the data active = inhibition above about 50%;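 also: 0% = vehicle wells with protein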
TEAD-YAP inh – TEAD-YAP interaction inhibition; HEK-TIYL cells, TEAD-Gal4/YAP UAS-luciferase luminescence; inhibition, % at 9.12 µM; 640,000 compounds, 1.4% hits; in the data active = inhibition above about 32%;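 also: 0% = median of test compound wells and 100% = reference inhibitor wells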
GPR151 ag – human GPR151 activation; activation, % at 11.2 µM; 650,000 compounds, 1% hits; PathHunter beta-arrestin GPR151 cells, luminescence; in the data active = activation above about 4.9%;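 also: 0% = median of compound wells and 100% = cells with positive control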
Target sequence (Q8TDV0 whole entry, looked up): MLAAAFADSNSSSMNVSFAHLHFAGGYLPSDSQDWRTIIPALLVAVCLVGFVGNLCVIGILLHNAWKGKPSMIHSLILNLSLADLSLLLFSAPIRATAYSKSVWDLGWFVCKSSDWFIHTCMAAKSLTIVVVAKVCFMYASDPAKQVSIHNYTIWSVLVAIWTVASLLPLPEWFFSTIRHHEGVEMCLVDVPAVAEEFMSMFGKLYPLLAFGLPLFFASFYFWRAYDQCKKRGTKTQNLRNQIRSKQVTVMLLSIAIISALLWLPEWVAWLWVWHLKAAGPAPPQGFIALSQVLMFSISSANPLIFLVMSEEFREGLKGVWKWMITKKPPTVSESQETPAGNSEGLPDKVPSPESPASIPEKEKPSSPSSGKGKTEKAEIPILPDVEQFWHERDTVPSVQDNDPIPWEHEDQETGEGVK
MITF inh conf – confirmation of human MITF inhibitors; shares compounds with MITF primary; AlphaScreen MITF homodimerization, biotin/His-MITF beads; inhibition, % at 2.6 µM; 4,700 compounds, 16% hits; AID 1259372;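 active = inhibition above a cutoff derived from the DMSO control wells, cut at about 28% in these data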;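 also: 0% = MITF dimer wells with DMSO only; inhibitors lower the bead chemiluminescence by keeping MITF from dimerizing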
AS interf ctr – optically interferes with AlphaScreen signal | inhibition, % at 2.6 µM | LysRS AlphaScreen counterscreen, signal interference, triplicate | 4,700 compounds, 7.6% hits | shares compounds with MITF primary;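 active = inhibition above a cutoff derived from the DMSO control wells, cut at about 30% in these data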
Starred values were filed as active, the others as inactive; . = no result shown. In the library only some 3.5% were active in any assay of this set; here they are far more common.

SMILES	FBW7 activator	MITF primary	TEAD-YAP inh	GPR151 ag	MITF inh conf	AS interf ctr
CCN1CCN(CCCOc2ccc3ccccc3c2Br)CC1	0	61*	-19	0	7	15
Cc1ccc(NS(=O)(=O)c2ccc(N)cc2)c(C)c1	0	3	5	1	.	.
CC(NC(=O)C1CC(Cc2cccc(F)c2)=NO1)c1ccccc1Cl (configuration not stated)	0	5	-55	0	.	.
O=C(CN1CCN(Cc2ccccc2)CC1)Nc1c2c(nc3c1CCC3)CCCC2	0	67*	5	1	-6	-6
COc1ccc(CNC(=O)c2cnc3ccccn23)cc1	0	8	-11	0	.	.
O=C(c1ccccc1F)N1CCN(Cc2cccc(F)c2)CC1	0	54*	-6	1	-3	4
Cc1ccc(S(=O)(=O)Nc2ccccc2C(=O)Nc2nc3c(ccc4ccccc43)s2)cc1	0	1	8	0	.	.
c1ccc(CN2CCC(NCc3ccc(-n4ccnc4)cc3)CC2)cc1	0	51*	3	3	11	17
COc1ccc(CN2CCN(S(C)(=O)=O)CC2)cc1Br	0	70*	10	0	5	16
CCOc1ccc2nc(N=C(NC(=O)c3ccccc3)NC(=O)c3ccccc3)nc(C)c2c1	0	71*	-10	0	-2	11
CC1CCCN(C(=O)C2CCN(Cc3ccccc3F)CC2)C1 (configuration not stated)	0	67*	6	0	-12	-10
O=C(O)c1cccc(NS(=O)(=O)c2cccc(C(=O)Nc3ccccc3)c2)c1	0	51*	4	1	12	-1
Cc1cccc(NC(=O)Cn2c(C3CC3)nc3c(cnn3-c3ccccc3)c2=O)c1C	0	-6	2	1	.	.
CCOC(=O)c1cc2c(c(CSc3nc4ccccc4c(=O)n3CCc3ccccc3)c1)OCOC2	0	69*	-5	1	-11	-9
O=C(c1ccccc1)C1Nc2ccccc2-c2nnc(SCc3ccccc3)nc2O1 (configuration not stated)	0	14	-2	0	.	.
CCCCn1c(=O)n(CC(=O)NC(N)=O)c(=O)c2c1ncn2Cc1ccco1	0	4	-3	-1	.	.
Clc1cc2c(c3ncccc13)OCN(C1CCCC1)C2	-1	97*	66*	0	99*	101*
Cc1cc(NC(=O)COC(=O)c2ccc(NC(N)=O)cc2)ccc1Br	0	52*	-5	-1	-5	1
NC(=O)c1cc(NC(=O)c2ccccc2Cl)c(Cl)cc1Cl	0	-16	-4	1	.	.
C=CCn1c(N/N=C/C(Br)=C/c2ccccc2)nc2c1c(=O)[nH]c(=O)n2C	0	-3	-7	1	.	.
COc1ccc(C)cc1NC(=O)c1cnc(N2CCN(c3ncccn3)CC2)c2ccccc12	0	11	11	-1	.	.
COc1ccc(CN2CCN(Cc3cccc4ccccc34)CC2)cc1Br	0	72*	-8	-1	0	-2
C(=N\N1CCOCC1)/c1cccc(Oc2ccccc2)c1	0	70*	-34	1	12	7
O=C(Nc1ccc(Br)cc1Br)C(c1ccccc1)c1ccccc1	0	5	6	2	.	.
COc1ccccc1NC(=O)c1ccccc1NC(=O)c1ccccc1	2	15	9	0	.	.
SMILES	FBW7 activator	MITF primary	TEAD-YAP inh	GPR151 ag	MITF inh conf	AS interf ctr
COc1ccccc1Nc1ncc(C(=O)NCCC(C)C)c2ccccc12	0	14	-7	0	.	.
CCN(CC)c1ccc(C(=O)Nc2cc(C(=O)Nc3ccccc3SC)ccc2N2CC3CC(C2)c2cccc(=O)n2C3)cc1 (configuration not stated)	0	-11	-42	0	.	.
CCOC(=O)c1c(NC(=O)CN(C)C)sc2c1CC(C)(C)NC2(C)C	0	40	10	2	.	.
C=CCc1cccc(Cl)c1OCCCNCCN1CCOCC1	0	56*	9	0	5	20
O=S1(=O)CC(OS(=O)(=O)c2ccccc2)C(OS(=O)(=O)c2ccccc2)C1 (configuration not stated)	0	71*	2	1	-5	-6
CC1CCN(CC(=O)Nc2ccc(N3CCCC3)cc2)CC1	0	55*	-7	-1	13	13
COC(=O)c1c(NC(=O)CCCOc2ccc(C)cc2)sc2c1CCCC2	0	78*	8	0	0	8
COc1cc(/C=C2\C(=O)NC(=O)N(c3c(C)cc(C)cc3C)C2=O)cc(OC)c1O	0	10	2	-1	.	.
Cc1c(Cl)cccc1NC(=O)C(=O)NC(C)c1ccccc1 (configuration not stated)	0	1	3	1	.	.
COc1cc(/C=C2/NC(=O)N(c3ccccc3)C2=O)c([N+](=O)[O-])cc1OC	0	-8	-12	0	.	.
CCOc1ccc(CN2CCN(C(=O)c3cccs3)CC2)cc1	0	60*	8	-1	9	14
CCOc1ccc(CN2CCCC(C(=O)N3CCCC3)C2)cc1 (configuration not stated)	0	68*	0	-1	4	15
CCc1ccc(N2C(=O)NC(=O)/C(=C\c3ccc(I)o3)C2=O)cc1	1	14	-1	1	.	.
CS(=O)(=O)Nc1ccc(C(=O)NCc2ccccn2)cc1	1	70*	-5	1	-6	-8
O=C(CNC1CCCCCC1)Nc1ccc(CN2CCCCC2)cc1	0	67*	5	0	8	15
Cc1cccn2c(=O)c3cc(C(=O)Nc4ccccc4)n(C)c3nc12	0	3	4	2	.	.
CNC(=S)Nc1cc(C(C)(C)C)ccc1OC	0	2	6	0	.	.
O=C(c1ccccc1)N1CCN(C(=O)c2ccncc2)CC1	0	1	5	0	.	.
c1ccc(CN2CCC(NCc3c[nH]c4ccccc34)CC2)cc1	0	62*	-3	-1	12	17
COc1ccc(S(=O)(=O)N2CCC3(CC2)NC(=O)N(Cc2ccccc2)C3=O)c(OC)c1OC	0	6	-1	4	.	.
CCCN1CCC(N2CCN(S(C)(=O)=O)CC2)CC1	0	68*	-3	-1	2	16
Cc1ccc(NCc2ccc3c(c2)OCO3)cc1C	0	25	-4	-1	.	.
O=C(CNCCCN1CCOCC1)Nc1ccc(N2CCCC2)cc1	0	54*	-5	0	4	19
Oc1oc(-c2ccccc2Br)nc1C=Nc1ccc(Br)cc1	0	-3	-1	1	.	.
COC(=O)c1ccc(NC(=O)CN(c2ccc(F)cc2)S(C)(=O)=O)cc1	1	1	-11	-1	.	.
C=C(C)C1CCC(C)=C1COC(=O)c1ccc([N+](=O)[O-])cc1 (configuration not stated)	0	11	7	2	.	.

Assay outcomes from PubChem BioAssay.
